# Laboratory results reported in the OligoGym collection.
# Molecular target: FAM22D
# Assay: pooled miR-30 sensor sort-seq; sequence = guide strand
# Conditions: shRNA
# Further: reference of the scale not given here.
row,Sequence,sensor-assay potency score (higher = more potent)
1,AAGTTAGACAGCACCAGAGGGC,-0.454
2,TTGGTGACGAAGTCTTTCTGGG,-0.0512
3,TGTTCTGTCACCAGAGGTGTGC,-0.395
4,TTGGTCTCTGCTCGCCGGTGGG,-1.33
5,TGAGGAAGCACGAAAGCGCTTC,-0.41
6,TACTCCTGCACCACTTCTGGGG,-0.442
7,TTAGACAGCACCAGAGGGCCGC,-0.28
8,TTCTCATAGACACTCCTGGGGT,-0.655
9,AATTCTTCCAGGAATTGGGGAT,-0.511
10,TTCCACAATGAGAAAAGCCAAG,-1.63
11,TAAGACCCAGAGAGTGACCTGG,-0.135
12,TTCGGTGTCAGGACTCTGGGGA,0.265
13,TTTGAAAGTAAACAGGTTCCTG,-0.0805
14,TAAGACCAAGGTCTGCGCCTGA,-0.117
15,ATGAATGACGGCCTCCACCTTG,-1.02
16,TTGAAAGTAAACAGGTTCCTGG,-0.42
17,TGGTCTCTGCTGGTCTCTGGGG,-1.54
18,TCTCATAGACACTCCTGGGGTT,0.0703

# Molecular target: FAM22F
# Assay: as above
# Conditions: shRNA
row,Sequence,sensor-assay potency score (higher = more potent)
1,AAGCACAGCAGGGTCTTCGGAC,-0.95
2,TTTCTGAGCAGATGGAGACTGA,-0.731
3,TTCTTGGACTTGCTGGCAGGAG,-0.948
4,TGACAGGAGACTCTCCAGGGAG,-0.895
5,TCTCTCGCTGCTTCTTGGCCAG,-0.748
